# SMN2 splice up: enhancers of SMN2 splice variant expression | HEK293 SMN2-luciferase splicing reporter, luminescence, 30-36 h | Potency, µM (highest dose often 46.1 µM), usual class: activators | 2.8% of 210,000 active; further: nearly all actives have a fitted effect of over 55% in size
#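 qHTS luciferase splicing reporter: luminescence rises when SMN2 exon 7 is included in transfected HEK293 cells. Compound exposure lasted 30-36 h at 37C, with 4.5 mM final sodium butyrate as control, followed by a ONE-Glo read.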
# ELG1 repair inh: inhibitors of ELG1-dependent DNA repair in HEK293T cells; HEK293T ELG1-luciferase reporter, luminescence, 16 h; DNA damage induced by 5-fluorouridine; Potency, µM (highest dose often 46.1 µM), usual class: inhibitors; 2.3% of 330,000 active; AID 504467; further: nearly all actives have a fitted effect of over 55% in size
#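 Overnight (16 hr) co-exposure of 2,000 cells/well to 5-fluorouridine and compound at 37 °C preceded detection. Luciferase was quantified via ONE-Glo luminescence; loss of signal denotes inhibition.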
# ELG1 genotox: genotoxicity induction in ELG1-luciferase HEK293T cells; AID 504466; 1.3% of 330,000 active; HEK293T ELG1-luciferase reporter, luminescence, 16 h; Potency, µM (series often up to 46 µM), usual class: activators; further: nearly all actives have a fitted effect of over 60% in size
#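 After overnight (16 hr) compound treatment at 37 °C, ELG1-luciferase HEK293T cells were lysed with ONE-Glo; luminescence quantified 30 min later at room temperature.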
# Rab9 promoter act: Rab9 promoter activation | Potency, µM (doses to about 9.22 µM), hits mostly activators | AID 485297 | 2.8% of 320,000 active | Huh7 Rab9 promoter-luciferase reporter, luminescence, 24 h; further: nearly all actives have a fitted effect of over 60% in size
#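 Rab9 promoter-driven luciferase in stably transfected Huh7 cells; 1500 cells/well rested 2 h, exposed to compound in DMSO for 24 h at 37 °C, 5% CO2. Luminescence read 10 min after adding luciferase reagent at ambient temperature.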
# FLuc counter: firefly luciferase modulation, counter-screen for miR-21 project; 6.9% of 360,000 active; P08659; purified FLuc, Km substrates, luminescence inhibition; AID 588342; Potency, µM (titrated, usually from 57.5 µM), usual class: inhibitors; further: nearly all actives have a fitted effect of over 55% in size
# Target sequence (P08659 whole entry, looked up): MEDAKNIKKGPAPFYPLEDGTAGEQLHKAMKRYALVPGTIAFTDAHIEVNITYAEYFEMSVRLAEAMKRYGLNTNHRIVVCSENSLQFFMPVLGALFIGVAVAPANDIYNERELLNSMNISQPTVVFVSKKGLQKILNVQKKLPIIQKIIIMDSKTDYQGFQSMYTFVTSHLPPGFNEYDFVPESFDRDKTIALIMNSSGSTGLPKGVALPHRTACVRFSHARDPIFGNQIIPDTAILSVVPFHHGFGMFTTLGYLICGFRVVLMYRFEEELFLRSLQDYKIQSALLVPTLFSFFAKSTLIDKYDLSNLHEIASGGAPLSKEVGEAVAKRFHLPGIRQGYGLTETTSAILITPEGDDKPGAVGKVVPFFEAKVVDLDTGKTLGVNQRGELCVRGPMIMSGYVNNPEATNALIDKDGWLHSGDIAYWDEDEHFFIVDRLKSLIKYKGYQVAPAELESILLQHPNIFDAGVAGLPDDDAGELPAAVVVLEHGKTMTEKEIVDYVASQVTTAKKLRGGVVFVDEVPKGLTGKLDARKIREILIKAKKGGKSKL
#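 Purified P. pyralis luciferase (10nM final) with 10uM D-luciferin and 10uM ATP (Km levels) in 50mM Tris acetate pH 7.5, 10mM Mg acetate, 0.01% Tween-20, 0.05% BSA; qHTS 6-point titration, ~60 µM downward; luminescence read.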
# NPC1 prom act: activators of NPC1 promoter; Huh7 NPC1 promoter luciferase reporter, 24 h; Potency, µM (series often up to 9.22 µM), actives largely listed as activators; 2.4% of 320,000 active; AID 485313; further: nearly all actives have a fitted effect of over 60% in size
#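 Luciferase expression driven by the NPC1 promoter was measured in stably transfected Huh7 cells after a 24 h compound incubation, using a luciferase reagent and a luminescence read.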
# Hits are given with their value; - = inactive; ? = inconclusive; . = no result given; [ ] = dose if it differs, or a comment. Rows were chosen to be rich in hits. Some 9.2% of all compounds tested hit in one or more screens of this group. The call rests on the fitted dose curve; in most records, active means well fitted curve in the direction sought with a large enough effect; inconclusive means small, poorly fitted or top-dose-only effect, or another doubt; inactive means no such curve, though single readings can be large; an effect the other way counts as inactive or inconclusive.
SMILES,SMN2 splice up,ELG1 repair inh,ELG1 genotox,Rab9 promoter act,FLuc counter,NPC1 prom act
Cc1c(/C(O)=C2/C(=O)C(=O)N(CCN(C)C)C2c2ccc(C(C)C)cc2)cnn1-c1ccccc1 (stereo not drawn),.,-,-,-,-,-
COC(=O)C(=Cc1ccc(-c2ccsc2C(=O)OC)o1)C(=O)OC,.,-,-,-,11µM,-
Cn1c(-c2ccc3c(c2)OCO3)cc(=O)c2ccccc21,-,-,-,-,-,-
CCNC(=O)n1nccc1C(C)Oc1ccccc1 (stereo not drawn),-,?,-,-,-,-
CCOc1cc(-c2cc(-c3ccc(C)cc3)nc(N)c2C#N)ccc1O,?,16µM,-,-,-,-
CCN(CC)S(=O)(=O)c1nnc(NC(=O)c2ccc(C(C)C)cc2)s1,.,.,.,.,9.53µM,.
Fc1ccccc1Nc1nc2ccccc2o1,.,?,2.1µM,0.4µM,1.5µM,0.71µM
Cc1nn(C)c(Oc2cccc(C(F)(F)F)c2)c1C=O,-,-,-,-,-,-
O=C(CCN1CCOCC1)c1ccc2c(c1)OCCO2,-,-,-,-,-,-
CC(C)Cc1cc(CNC(=O)C2CCC(=O)N(Cc3cccc(C(F)(F)F)c3)C2)on1 (stereo not drawn),.,-,-,-[1.84 µM],-,-
Cc1ccc(Nc2c(-c3ccccc3O)nc3ccc(Br)cn23)cc1,-,.,.,.,-,.
CC(=O)Nc1ccc(NC(=O)C(=O)c2cn(CC(=O)N3CCCC3)c3ccccc23)cc1,.,-,-,-,-,-
CC1=NN(C(N)=S)C(=O)C1N=Nc1ccc(S(N)(=O)=O)cc1 (stereo not drawn),.,-,-,-,19µM,-
Cc1sc2ncnc(NCc3cccs3)c2c1C,-,-,-,-,-,-
Clc1ccc2c(c1)N(CCCN1CCCC13CCCCC3)c1ccccc1S2,-[9.22 µM],.,.,.,.,.
COc1cccc(NC(=O)Nc2nnc(N3C(C)CCCC3C)s2)c1 (stereo not drawn),.,?,-,-,21.3µM,-
COc1ccccc1N1CCN(C(=O)c2cc(-c3ccccc3O)on2)CC1,-,-,-,-,-,-
Fc1ccc(-c2cn3cc(Cc4ccc(Cl)cc4)sc3n2)cc1,3.2µM,.,.,.,3µM,.
Cc1cc(O)c(C(=O)/C=C/c2cccc([N+](=O)[O-])c2)c(=O)o1,.,-,-,-,21µM,-
CCCCn1nc2cc(C(=O)NCc3ccccc3)ccc2c1OCC,-,-,-,-,-,-
CCCc1cc(C(=O)Nc2cccc(Cl)c2)no1,-,?,15µM,-,1.9µM,-
CC(CNC(=O)c1ccc(Cn2c(SCc3ccccc3)nc3cccnc32)cc1)c1ccccc1 (stereo not drawn),.,.,.,.,4.78µM,.
COC(=O)C1C(=O)c2c([nH]c(C(=O)OCC3CCCO3)c2C)CC1C (stereo not drawn),?,?,9.2µM,?,8.5µM,-
COC(=O)c1sc(N)c(C(=O)OC)c1COC(=O)CCNS(=O)(=O)c1ccc(C)cc1,-,10µM,-,-,-,-
CSc1cccc(NC(=O)c2[nH]c(C)c(C(C)=O)c2C)c1,.,?,23µM,?,17µM,?
SMILES,SMN2 splice up,ELG1 repair inh,ELG1 genotox,Rab9 promoter act,FLuc counter,NPC1 prom act
COC(=O)c1ccc(COc2ccc(-c3nnn(CC(=O)NC(C)(C)C)n3)cc2)cc1,14µM,-,?,-,-,-
Cc1cc(C)c(OCC(=O)Nc2ccc(N3CCOCC3)cc2)c(Br)c1,.,-,-,-,-,-
COc1ccc(NC(=O)CSc2nnc(NC(=O)NC3CCCCC3)s2)cc1OC,.,.,.,.,2.39µM,.
COc1ccc(Cn2c(O)c(C=Nc3ccc(O)cc3)c3ccccc3c2=O)cc1,-,23µM,-,-,-,-
NC(=O)C1CCN(c2nc(-c3cccc(N)c3)cs2)CC1,.,?,?,-,?,-
COc1ccc(C2=CC(c3ccc(OC)c(OC)c3)n3nnnc3N2)c(OC)c1 (stereo not drawn),.,?,-,-,-,-
CC1=NC(=O)C(N=Nc2cccc(C(=O)O)c2)N1c1ccccc1 (stereo not drawn),0.501µM,?,?,1.26µM,0.426µM,?
CCn1c(C)nc2cc(C(=O)N/N=C(\C)c3ccc(OC)cc3O)ccc21,-,7.3µM,-,-,?,-
